Where “and” joins values, the source holds several entries; their conditions need not be identical. Identical values can stand only once.

What all share (assay): thermal shift delta Tm vs DMSO control; higher = stronger stabilization (binding)
Conditions in all cases: 12.5 µM; protein concentration 2 µM

In assay [1] the test system is LOC_OS01G57100-cb003. Put shortly: (§1)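 Heating from 25°C to 95°C at 0.05°C/s, fluorescence was recorded for 19.5 μl wells of 2 μM E. coli-expressed, purified rice kinase domain in 100 mM potassium phosphate pH 7.5, 150 mM NaCl, 10% glycerol and 5 × SYPRO Orange with compound in DMSO. Boltzmann fits gave melting temperatures for this differential scanning fluorimetry assay. The shift reported is the mean of three replicates against the DMSO-only protein.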

Assay [2] concerns LOC_OS01G60330-cb001. Put shortly:
as §1

The test system of assay [3] is LOC_OS01G60700-cb002. Put shortly: as §1
The test system of assay [4] is LOC_OS01G63280-cb003. The method in brief:
as §1

Assay [5] has as its system LOC_OS01G67340-cb003. Put shortly: as §1
Assay [6] concerns LOC_OS01G70970-cb002. Put shortly:
as §1

The test system of assay [7] is LOC_OS02G07810-cb001. The method in brief: as §1
The test system of assay [8] is LOC_OS02G08530-cb003. Put shortly:
as §1

In assay [9] the test system is LOC_OS02G14120-cb001. The method in brief: as §1
The subject of assay [10] is LOC_OS02G17970-cb001. The method in brief: as §1
The subject of assay [11] is LOC_OS02G45750-cb003. Put shortly:
as §1

Assay [12] concerns LOC_OS02G54510-cb004. Put shortly: as §1
The test system of assay [13] is LOC_OS03G04050-cb001. Put shortly: as §1
For assay [14], the system named is LOC_OS03G12390-cb001. Put shortly: as §1
The subject of assay [15] is LOC_OS03G27990-cb004. The method in brief: as §1
Assay [16] has as its system LOC_OS03G50450-cb001. The method in brief:
as §1

Assay [17] relates to LOC_OS03G50810-cb003. The method in brief:
as §1

Assay [18] has as its system LOC_OS04G35114-cb001. Put shortly:
as §1

The subject of assay [19] is T1, LOC_OS04G38480-cb003.
T1 sequence (whole entry): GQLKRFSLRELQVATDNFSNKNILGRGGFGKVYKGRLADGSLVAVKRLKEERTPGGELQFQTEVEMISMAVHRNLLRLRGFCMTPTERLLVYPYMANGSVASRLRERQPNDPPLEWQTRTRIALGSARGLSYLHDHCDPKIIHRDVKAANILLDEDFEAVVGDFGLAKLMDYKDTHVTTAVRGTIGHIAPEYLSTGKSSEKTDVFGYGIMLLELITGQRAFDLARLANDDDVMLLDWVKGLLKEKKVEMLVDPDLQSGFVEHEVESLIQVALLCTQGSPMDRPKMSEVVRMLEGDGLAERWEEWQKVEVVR
The method in brief: as §1

Assay [20] deals with T2, LOC_OS04G41100-cb001.
T2 sequence (whole entry): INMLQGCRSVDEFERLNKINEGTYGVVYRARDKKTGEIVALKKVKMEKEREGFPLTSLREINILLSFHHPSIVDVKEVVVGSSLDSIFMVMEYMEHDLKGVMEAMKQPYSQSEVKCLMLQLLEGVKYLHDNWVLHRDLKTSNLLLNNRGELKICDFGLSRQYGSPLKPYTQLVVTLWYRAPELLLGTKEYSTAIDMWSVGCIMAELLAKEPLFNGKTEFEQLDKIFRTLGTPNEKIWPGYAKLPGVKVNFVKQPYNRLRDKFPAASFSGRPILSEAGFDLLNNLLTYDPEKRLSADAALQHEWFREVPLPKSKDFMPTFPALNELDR
The method in brief: as §1
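Note: purified Escherichia coli-expressed rice kinase domain construct.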

As for `CCc1cncnc1N1CCN(Cc2nc3ccc(C(F)(F)F)cc3[nH]2)CC1`, the “thermal shift delta Tm” value was 1.5 °C in assay [1]; 0.04 °C in assay [2]; 0.72 °C in assay [3]; 0.19 °C in [4]; -0.58 °C in [5]; 0.14 °C in assay [6]. The “thermal shift delta Tm” value in assay [7] was 0.73 °C; in [8], 0.49 °C; in [9] it was -0.72 °C; in assay [10], 0.34 °C; in assay [11] it was 0.59 °C; in assay [12], 0.3 °C. Also, the “thermal shift delta Tm” value in [13] was 0.39 °C; in [14], -0.06 °C; in assay [15], 0.33 °C; in assay [16], 0.04 °C; in assay [17], 0.36 °C; in assay [18] it was 0.25 °C. Moreover, the “thermal shift delta Tm” value in [19] and in assay [20] was 0.52 °C each time.
Consider `Cc1cc(Nc2ncnc3ccc(-c4ccc(CNCCS(C)(=O)=O)o4)cc23)ccc1Oc1ccn2ncnc2c1` [HER2-Inhibitor-1], for which the “thermal shift delta Tm” value in [1] was found to be 2.52 °C; in assay [2], 0.97 °C; in [3], 1.31 °C; in [4] it was 1.08 °C; in assay [5] it was 0.71 °C; in assay [6], 0.3 °C. Besides, the “thermal shift delta Tm” value came out at 0.98 °C in [7]; 2.32 °C in [8]; 2.21 °C in assay [9]; 1.79 °C in assay [10]; 2.59 °C in [11]; 0.24 °C in [12]. For the same compound, the “thermal shift delta Tm” value in assay [13] stood at 0.79 °C; in assay [14], 0.49 °C; in assay [15], 0.37 °C; in assay [16], 0.76 °C; in [17], 1.21 °C; in [18], 4.39 °C. The “thermal shift delta Tm” value in assay [19] amounted to 1.57 °C; in [20], 0.72 °C.
Consider `COc1ccc2c(Oc3ccc(NC(=O)c4c(C)n(CC(C)(C)O)n(-c5ccccc5)c4=O)nc3)ccnc2c1`, for which the “thermal shift delta Tm” value in assay [1] turned out to be 1.79 °C; in assay [2], 0.76 °C; in assay [3], 0.86 °C; in assay [4], 1.14 °C; in [5] it was 0.79 °C; in [6], 0.65 °C. The “thermal shift delta Tm” value amounted to 1.3 °C in assay [7]; 0.98 °C in assay [8]; 5.4 °C in assay [9]; 0.76 °C in assay [10]; 1.4 °C in assay [11]; 0.7 °C in assay [12]. Besides, the “thermal shift delta Tm” value in assay [13] is 0.2 °C; in assay [14], 0.21 °C; in [15] it was 0.18 °C; in assay [16] it was 0.38 °C; in assay [17] it was 0.39 °C; in assay [18], 0.36 °C. The “thermal shift delta Tm” value is 1.95 °C in assay [19] and 0.3 °C in assay [20].
For the compound `OC(c1cc(-c2ccc(Cl)cc2)nc2ccccc12)C1CCCCN1` (stereo not given) [Vacquinol-1], the “thermal shift delta Tm” value in assay [1] was 2.48 °C; in assay [2] it was 1.32 °C; in [3] it was 1.39 °C; in assay [4] it was 0.78 °C; in assay [5], 1.06 °C; in assay [6] it was 0.39 °C. Also, the “thermal shift delta Tm” value in assay [7] is 0.67 °C; in assay [8], 0.72 °C; in assay [9] it was 0.39 °C; in [10], 0.79 °C; in [11] it was 1.11 °C; in assay [12] it was -0.34 °C. In addition, the “thermal shift delta Tm” value was 0.42 °C in assay [13]; 0.39 °C in [14]; 0.57 °C in assay [15]; 1.11 °C in assay [16]; 0.65 °C in [17]; 0.88 °C in assay [18]. The “thermal shift delta Tm” value was determined as 1.95 °C in [19] and 0.59 °C in assay [20].
As for `Cc1cnc(-c2cnc(NCCNc3ccc(C#N)cn3)nc2-c2ccc(Cl)cc2Cl)[nH]1`, the “thermal shift delta Tm” value in [1] is 0.99 °C and 1.83 °C; in assay [2] it was 0.47 °C and 0.68 °C; in assay [3] it was 0.39 °C and 1.43 °C; in assay [4], 1.2 °C and 1.03 °C; in assay [5], 0.03 °C and 0.47 °C; in [6], 1.08 °C and 1.19 °C. For the same compound, the “thermal shift delta Tm” value in assay [7] was 1.11 °C and 0.87 °C; in assay [8], 0.72 °C and 0.68 °C; in assay [9], 0.07 °C and 0.44 °C; in assay [10] it was 0.65 °C and 2.15 °C; in assay [11], 1.15 °C and 1.22 °C; in [12] it was 0.15 °C and -0.03 °C. The “thermal shift delta Tm” value was 0.11 °C and 0.6 °C in assay [13]; 0.22 °C and 0.78 °C in assay [14]; 0.17 °C and 0.28 °C in assay [15]; -0.06 °C and 0.47 °C in assay [16]; 0.98 °C and 1.26 °C in assay [17]; 0.11 °C and 0.59 °C in [18]. Further, the “thermal shift delta Tm” value in assay [19] was 0.39 °C and 1.23 °C; in [20] it was 0.54 °C and 0.66 °C.
Turning to `CO[C@H]1C[C@@H]2CC[C@@H](C)[C@@](O)(O2)C(=O)C(=O)N2CCCC[C@H]2C(=O)O[C@H]([C@H](C)C[C@@H]2CC[C@@H](O)[C@H](OC)C2)CC(=O)[C@H](C)/C=C(\C)[C@@H](O)[C@@H](OC)C(=O)[C@H](C)C[C@H](C)/C=C/C=C/C=C/1C` [Rapamycin (Sirolimus)], the “thermal shift delta Tm” value is 1.56 °C in assay [1]; 1.82 °C in [2]; 1.04 °C in assay [3]; 0.14 °C in [4]; -0.59 °C in [5]; 0.17 °C in [6]. Besides, the “thermal shift delta Tm” value in assay [7] was 0.45 °C; in [8], 0.43 °C; in assay [9] it was 1 °C; in [10], 0.46 °C; in assay [11], 0.22 °C; in assay [12], 0 °C. Also, the “thermal shift delta Tm” value in assay [13] was 0.5 °C; in [14], 0.3 °C; in assay [15], 0.16 °C; in assay [16], 0.2 °C; in assay [17] it was -0.04 °C; in [18], 0.52 °C. Further, the “thermal shift delta Tm” value in assay [19] worked out at 1.63 °C; in assay [20], 0.69 °C.
